# From PubChem BioAssay
# Wnt act – Wnt/beta-catenin pathway activation | hit rate 1.2% among 300,000 | activation, % at 9.35 µM | AID 743398 | Wnt/beta-catenin reporter cell assay, activator, plate reader; in the data active = activation above about 30%, passing the limit was not always enough;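 also: 0% = neutral control wells and 100% = positive control wells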
# Statin myotox sup – suppressors of simvastatin-induced myotoxicity in C2C12 myotubes. ATP luminescence, 48 h; scaled: DMSO 0, geranylgeraniol control 100. rescue of ATP level, % at 7.49 µM. hit rate 0.78% among 330,000. AID 602340;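 active = mean ATP rescue above about 67%, or every replicate alone reaching that limit, limit read from the data, passing the limit was not always enough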;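 also: myotubes were challenged with 10 µM simvastatin during compound exposure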
# MITF TRPM1 HTS – MITF TRPM1 promoter activation in melanoma cells; SK-MEL-5 TRPM1-promoter luciferase, 24 h; % of positive control, neutral wells = 0; activation, % at 12.5 µM; hit rate 0.75% among 300,000; AID 588334;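 active = mean activation of at least 80% with every replicate also reaching 80%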;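 also: 0% = neutral control wells and 100% = parthenolide positive control wells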
# FXN GAA850 act – frataxin GAA850 promoter activation; HEK293 lucGAA850 FXN promoter luciferase reporter, 24 h; percent of 10 µM SAHA response; activation, % at 6 µM; hit rate 0.56% among 360,000;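 active = activation above the average of all compounds screened plus 3 SD, cutoff fixed separately per campaign, cut at about 7.5% in these data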;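 also: 0% = DMSO wells and 100% = 10 µM SAHA wells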
# esBAF inh – SWI/SNF esBAF complex inhibition; reporter increase, % at 12.5 µM; hit rate 2% among 350,000; mouse ES cells, Bmi1-luciferase knock-in reporter, 24 h; 100% = twice the neutral-well signal; in the data active = activation above about 40%;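 also: 0% = median of the plate's neutral control wells and 100% = double that signal; a rise in the Bmi1 reporter signal indicates esBAF inhibition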
# Numbers without * were called inactive; u = inconclusive; x = not tested or not shown. Rows were chosen to be rich in hits. Some 3.3% of all compounds tested hit in one or more screens of this group.
SMILES,Wnt act,Statin myotox sup,MITF TRPM1 HTS,FXN GAA850 act,esBAF inh
CCCOc1cccc(C2C(C(=O)c3ccco3)=C(O)C(=O)N2CCN(CC)CC)c1 (configuration not stated),x,0,x,-1,7
C[C@@H]1CCCCO[C@@H](CN(C)S(C)(=O)=O)[C@H](C)CN([C@H](C)CO)C(=O)c2cc(NC(=O)Nc3ccccc3)ccc2O1,x,x,x,x,2
Cc1ccc(C)c(NC(=O)/C(C#N)=C/c2ccc[nH]2)c1,-1,2,-11,1,7
CCNC(=O)c1ccc(NS(=O)(=O)c2ccc3[nH]c(=O)[nH]c3c2)cc1,-4,x,4,1,x
Cc1c(/C(O)=C2/C(=O)C(=O)N(Cc3cccnc3)C2c2cccs2)cnn1-c1ccccc1 (configuration not stated),-3,x,53,-7,46*
C[C@@H]1CN([C@H](C)CO)C(=O)c2cc(NS(=O)(=O)c3ccc(Cl)cc3)ccc2O[C@@H](C)CCCCO[C@@H]1CN(C)C(=O)CCC(F)(F)F,x,x,x,x,11
O=C(Nc1nc2cc3c(cc2s1)OCO3)C1CC1,0,x,64,3,x
CCCC(=O)N/C(N)=N/c1nc2ccccc2o1,46*,x,88*,3,x
CC1=C/C(=C\c2ccc(Br)o2)C(=O)O1,-4,x,-5,1,x
C=CCOc1c(Br)cc(CNn2nnnc2N)cc1OC,x,111*,-9,-4,7
Cc1cccc(C(=O)OCC(=O)c2ccc3c(c2)OCO3)c1O,57*,4,119*,3,6
CC1CCN(c2ccc(NC(=O)c3cccnc3)cc2)CC1,37*,2,x,4,32
CO[C@@H]1CN(C)C(=O)c2ccc(NS(=O)(=O)c3ccc(Oc4ccccc4)cc3)cc2OC[C@H](C)NC[C@@H]1C,x,-15,x,x,2
O=C(Nc1ccccc1F)Nc1ccccc1F,54*,-13,41,4,56*
O=c1[nH]c(N2CCN(c3ccccc3)CC2)nc2c1CCCC2,x,x,-21,-3,x
CN(C)c1ccc(C(=O)OCC(=O)N2CCCC2)cc1,5,-9,36,3,34
O=C1CCC(C(=O)Nc2ccc(Cl)cc2)N1 (configuration not stated),2,9,25,1,-6
COc1ccc(C(=O)Nc2ccc(C3CC3(Cl)Cl)cc2)cc1 (configuration not stated),-1,4,37,2,91*
C[C@H](CO)N1C[C@H](C)[C@@H](CN(C)C(=O)Nc2ccc(C(F)(F)F)cc2)OCCCC[C@H](C)Oc2ccc(NC(=O)Nc3ccc(F)cc3)cc2C1=O,x,13,x,x,5
Nc1c(-c2ccccc2)cnc2cc(-c3ccccc3)nn12,56*,x,58,4,x
O=C(NC(=S)Nc1ccc(NC(=O)c2cccs2)cc1)c1cc2ccccc2o1,x,x,-1,-2,x
C[C@H](CO)N1C[C@H](C)[C@@H](CN(C)C(=O)c2cccnc2)Oc2cc(-c3cccc(C#N)c3)ccc2S1(=O)=O,x,-26,x,x,-4
O=C(Nc1ccc(Br)cn1)c1cccc(C(=O)Nc2ccc(Br)cn2)c1,-1,-5,-17,3,-8
CCOC(=O)C1=C(C)NC(=O)C(C(N)=O)C1c1ccccc1 (configuration not stated),-1,111*,-5,0,-3
COc1ccc(-c2coc3cc(O)ccc3c2=O)cc1,47*,7,76,0,15
SMILES,Wnt act,Statin myotox sup,MITF TRPM1 HTS,FXN GAA850 act,esBAF inh
CCN(CC)c1ccc(/C=N/NC(=O)c2ccc(Br)o2)cc1,0,x,116*,1,x
CC(C)(C)c1cnnn1-c1ccc(NC(=O)c2ccc3c(c2)OCO3)cc1,x,23,32,2,44*
COc1ccc(/C=C/C(=O)C2C(=O)C=C(C)OC2=O)cc1O (configuration not stated),35*,5,-9,0,51*
COC(=O)c1sc(S(=O)(=O)Nc2ccc3cn[nH]c3c2)c(C(=O)OC)c1C,-1,117*,-16,1,-1
CCCc1nc2oc3c(NCC(C)O)ncnc3c2c2c1CCCC2 (configuration not stated),38*,x,x,3,x
Cc1cc(C)c2cc(CN(Cc3ccco3)C(=O)NCc3ccccc3)c(=O)[nH]c2c1,x,110*,13,1,9
O=C1NC(c2ccccc2)=N/C1=C/c1ccco1,u,x,51,7,x
C=C(C)C1CC=C(C)/C(=N/NC(=O)c2ccoc2C)C1 (configuration not stated),x,-5,29,7,73*
Cc1ccccc1OCC(=O)O/N=C(\N)Cc1cccs1,x,11,44,0,32
CC(=O)c1ccc(OCc2cc(C(=O)N3CCN4CCCC4C3)no2)cc1 (configuration not stated),1,7,-4,0,3
CCc1c(C)nc2ccc(Br)cc2c1Cl,x,-40,x,1,53*
Cc1nn(-c2nc3ccccc3[nH]2)c(N)c1-c1ccc(Cl)cc1,15,-50,40,4,61*
Cc1cccc(C)c1OCc1cc(C(=O)N2CC3C[C@@H]4CC2C[C@H](C3)C4)no1,36*,-1,115*,4,82*
C[C@@H]1CN([C@@H](C)CO)C(=O)c2cc(NS(=O)(=O)c3cn(C)cn3)ccc2O[C@@H](C)CCCCO[C@@H]1CN(C)C(=O)Nc1cccc2ccccc12,x,x,x,x,4
CCOC(=O)CN(C(=O)CSc1nnc2c(n1)[nH]c1ccccc12)c1ccccc1,x,6,x,-4,9
O=C(CN(C1CCCCC1)S(=O)(=O)c1ccc(F)cc1)NCC1CCCO1 (configuration not stated),-13,-262,-85,12*,-85
CC=Cc1ccc2n(c1=O)C[C@H]1[C@H](CO)[C@@H](C(=O)N3CCc4ccccc4C3)[C@@H]2N1Cc1ccncc1 (mixture of isomers),x,-27,x,x,1
COc1ccc(NC(=O)N(C)C[C@H]2Oc3ccc(NC(=O)NC(C)C)cc3C(=O)N([C@@H](C)CO)C[C@@H]2C)cc1,x,-5,x,x,2
Cc1cc(C)n(-c2ccc(C(=O)OCc3ccccc3)cc2)n1,-2,x,16,3,x
Clc1ccc(COn2c(-c3ccc(Cl)cc3)nc3ccccc32)cc1,19,5,2,1,-2
N=c1c2c(ncn1CCCO)Oc1c(ccc3ccccc13)C2c1ccccc1 (configuration not stated),42*,x,-32,0,x
COc1ccc(-c2csc(Nc3ncccc3C)n2)cc1,x,-19,49,3,-8
O=C(COC(=O)C12CC3CC(CC(O)(C3)C1)C2)Nc1ccc(Br)cc1F,u,2,129*,4,17
C[C@H]1CN([C@@H](C)CO)S(=O)(=O)c2ccc(C#CC3CC3)cc2O[C@H]1CN(C)C(=O)c1ccncc1,x,20,x,x,-2
Clc1ccccc1CNc1ncnc2nc[nH]c12,-1,101*,6,-1,3
CC(=O)c1ccc(Nc2nc(-c3cccnc3)cs2)cc1,4,-12,x,4,52*
CN(C)CC(=O)Nc1ccc2c(c1)[C@H]1C[C@@H](CC(=O)NCc3cccnc3)O[C@H](CO)[C@H]1O2,x,-4,x,x,-4
COc1ccccc1CNC(=O)C1CCCN(c2cnccn2)C1 (configuration not stated),0,1,25,1,-10
Nc1nc(SCc2ccc(Cl)cc2)ns1,x,-19,38,4,32
